# An excerpt weighted towards active compounds, which were near 18% of everything screened.
# TGFb SMAD3 inh: TGF-b pathway inhibition | HepG2 CAGA-GFP TGF-b/SMAD3 reporter, GFP fluorescence, 18 h; TGF-beta stimulated, 500 pg/mL final | Potency, µM (titrated, usually from 46.1 µM), inactives show top-dose activity, negative = inhibition, actives largely listed as inhibitors | hit rate 1.2% among 410,000 | AID 588855; note: potency is the fitted concentration of half-maximal effect; % is set by controls: 0 for no effect and ±100 for the full control effect; nearly all actives have a fitted effect of over 65% in size
#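 HEPG2 CAGA-GFP cells (1000/well, DMEM with 1% FBS) were pre-incubated 2 h at 37 degrees C, given compound by pin tool, then stimulated with TGF-beta at 500 pg/mL final for 18 h before per-cell GFP fluorescence imaging.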
# TDP1 inh: blocks human tyrosyl-DNA phosphodiesterase 1 | Potency, µM (titrated, usually from 130 µM), inactives show at the top dose activity change, negative = inhibition, usual class: inhibitors | Q9NUW8 | recombinant TDP1, AlphaScreen DNA substrate cleavage | hit rate 0.28% among 350,000; note: potency is the fitted concentration of half-maximal effect; % is set by controls: 0 for no effect and ±100 for the full control effect; nearly all actives have a fitted effect of over 40% in size
# Target sequence (Q9NUW8 whole entry, looked up): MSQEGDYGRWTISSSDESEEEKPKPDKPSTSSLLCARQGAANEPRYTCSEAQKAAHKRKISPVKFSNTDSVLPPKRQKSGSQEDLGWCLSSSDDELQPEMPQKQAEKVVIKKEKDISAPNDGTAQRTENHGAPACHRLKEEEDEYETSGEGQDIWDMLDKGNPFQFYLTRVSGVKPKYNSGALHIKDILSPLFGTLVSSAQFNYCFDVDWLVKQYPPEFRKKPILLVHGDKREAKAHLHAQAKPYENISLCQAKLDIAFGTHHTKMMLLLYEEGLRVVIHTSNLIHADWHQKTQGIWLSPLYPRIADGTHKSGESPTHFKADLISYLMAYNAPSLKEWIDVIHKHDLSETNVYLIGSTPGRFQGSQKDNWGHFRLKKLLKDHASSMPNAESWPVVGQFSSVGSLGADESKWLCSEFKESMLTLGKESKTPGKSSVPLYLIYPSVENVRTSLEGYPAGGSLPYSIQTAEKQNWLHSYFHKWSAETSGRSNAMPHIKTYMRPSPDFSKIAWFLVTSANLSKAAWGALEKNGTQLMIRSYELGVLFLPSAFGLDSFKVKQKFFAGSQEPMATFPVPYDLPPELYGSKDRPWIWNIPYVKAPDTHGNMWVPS
#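 Here, a 5' biotin and 3' phosphotyrosine-FITC DNA oligonucleotide reports Tdp1 activity: intact substrate bridges AlphaScreen beads, while cleavage leaves a 3' phosphate and drops signal. All incubations at room temperature.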
# DT40 TDP1 CPT: growth inhibition of DT40 Tdp1-/-;hTDP1 cells with camptothecin (screen for TDP1 inhibitors). chicken DT40 Tdp1-/-;hTDP1 cells + 20 nM CPT, ATP luminescence, 48 h. Potency, µM (doses to about 46.2 µM), without a hit: top-dose activity change, negative = growth inhibition, actives largely listed as inhibitors. hit rate 12% among 420,000. AID 686979; note: potency is the fitted concentration of half-maximal effect; % is set by controls: 0 for no effect and ±100 for the full control effect; nearly all actives have a fitted effect of over 55% in size
#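 Cell growth measured by CellTiter-Glo luminescence after a minimum 48 h, 37 C compound exposure with 20 nM CPT in Tdp1-knockout DT40 cells stably expressing hTDP1, seeded 400/well; qHTS titration format.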
# HepG2 viability: kills HepG2 cells in TGF-b inhibitor counter-screen; HepG2 CAGA-GFP viability, ATP luminescence, 18 h; Potency, µM (doses to about 46.1 µM), without a hit: top-dose activity change, negative = cytotoxicity, usual class: cytotoxic; hit rate 0.76% among 410,000; AID 588856; note: potency is the fitted concentration of half-maximal effect
#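 HepG2 CAGA-GFP cells (1000/well, DMEM with 1% FBS) received compound, then TGF-beta at 500 pg/mL final, and were incubated 18 hours at 37 degrees C. Viability was read by CellTiter-Glo luminescence. Media-only wells were set as complete cell-killing and DMSO as no toxicity.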
# TDP1 cell noCPT: qHTS for Inhibitors of human tyrosyl-DNA phosphodiesterase 1 (TDP1): qHTS in cells in absence of CPT; DT40 Tdp1-/- hTDP1 cells, no CPT, ATP luminescence, 48 h; Potency, µM (series often up to 46.2 µM), inactives show at the top dose activity change, negative = growth inhibition, hits mostly inhibitors; hit rate 15% among 420,000; AID 686978, 2013; note: potency is the fitted concentration of half-maximal effect; % is set by controls: 0 for no effect and ±100 for the full control effect; nearly all actives have a fitted effect of over 55% in size
#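 Seeded 400 DT40-hTDP1 cells/well (vehicle DMSO, no 20 nM CPT); pinned compounds; ≥48 hr at 37 °C; CellTiter-Glo luminescence as viability measure.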
# IL1B secr inh: inflammasome signaling inhibition, IL-1 beta readout. THP-1 LPS/ATP IL-1B secretion, AlphaLISA, 16 h; active compounds read low. activity change, % at 57.5 µM. hit rate 4.7% among 360,000; in the data active = activity change below about -50%; inconclusive = mostly about -30% to -49%; note: % is set by controls: 0 for no effect and ±100 for the full control effect
#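 Secreted IL-1B measured by AlphaLISA bead assay after 16 h compound exposure of THP-1 cells; compounds (final up to 57.5 uM) added 1 h before LPS (250 ng/mL) and ATP (1.25 mM) stimulation; lower signal means less secretion.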
# Active calls of the source: *; i = inactive; ? = inconclusive; · = no result shown; ! = repeats disagree; [ ] = another dose, or the depositor's remark. Unless noted, calls come from the whole dose curve; as a rule, active = well fitted curve in the direction sought with a large enough effect; inconclusive = small, poorly fitted or top-dose-only effect, or another doubt; inactive = no such curve, though single readings can be large; an effect the other way counts as inactive or inconclusive.
SMILES,TGFb SMAD3 inh,TDP1 inh,DT40 TDP1 CPT,HepG2 viability,TDP1 cell noCPT,IL1B secr inh
CCN1C=C(Cc2ccccc2C)C2=C(C1)C(c1ccccc1C)C(C#N)=C(N)O2 (configuration not stated),170%,12%,16µM*,125%,21µM*,?
O=C(C[C@@H]1C/C=C\C[C@@H](NC(=O)OCC2c3ccccc3-c3ccccc32)C(=O)OC[C@@H](Cc2ccccc2)NC1=O)NCCO,0%,0%,7.3µM*,-63%,9.2µM*,34
OC1CCCN(Cc2ccc3ccc4cccc5ccc2c3c45)C1 (configuration not stated),20µM*,6%,?,-60%,21µM*,-69*
CCN(CC)S(=O)(=O)c1ccc(NC(=O)c2ccc3c(=O)n4c(nc3c2)CCCCC4)cc1,?,8%,23µM*,-32%,23µM*,·
CC(NC(=O)c1cc(-c2cccnc2)nc2ccc(Br)cc12)C1CCCO1 (configuration not stated),0%,1%,-11%,-15%,-18%,1
COc1ccc(-c2nc3cnc(N4CCN(C)CC4)nc3n(Cc3ccc(F)cc3)c2=O)cc1,·,·,?,·,-24%,·
Clc1ccc(-c2nnn3c2nc(NC2CCCCC2)c2ccccc23)cc1,-2%,-1%,5%,-5%,-23%,·
COc1ccc(O)c(C(=O)c2cc(C(=O)NCCc3ccccc3)c(=O)n(CCc3ccccc3)c2)c1,0%,3%,18µM*,9%,15µM*,-14
COc1cc(CCN(C(=O)c2cccc(S(C)(=O)=O)c2)C(CCc2ccccc2)c2nc3ccccc3[nH]2)cc(OC)c1 (configuration not stated),?,·,?,9%,?,?
Cc1c(C(=O)NNC(=O)c2ccccc2O)oc2ccc(Br)cc12,-26%,·,21µM*,-31%,?,19
COc1cccc(/C=C/c2onc(C)c2S(=O)(=O)N2CCC(C(=O)NC3CCCCCC3)CC2)c1,8%,0%,-13%,5%,6%,0
O=C(CSC1=Nc2ccccc2N=C(c2ccc(F)cc2)C1)NCc1ccc(F)cc1,?,8%,?,-33%,-20%,·
CCOC(=O)c1ccc(Nc2nn3c(=O)c4ccccc4nc3s2)cc1,5%,-3%,-5%,-5%,-5%,·
Cn1ccc2c(-c3cncc4ccccc34)cc3c(c21)C1CCC3C1 (configuration not stated),-29%,·,?,-32%,18µM*,11
Cc1ccc(Nc2cccccc2=O)cc1,0%,6%,21µM*,-63%,?,-21
CC(C)CNC(=S)N(CCCO)Cc1cc2cc3c(cc2[nH]c1=O)OCO3,2%,·,?,14%,-20%,-6
O=[N+]([O-])c1ccc(S(=O)(=O)NNC(=S)NCCc2ccccc2)cc1,-6%,6%,-5%,-1%,3%,0
CCOc1ccc(Oc2ccccc2NC(=O)CCc2nc3ccccc3c(=O)[nH]2)cc1,-27%,·,23µM*,-20%,21µM*,82
N#C[C@@H]1C[C@@H]2C[C@@H]2N1C(=O)[C@@H](N)C12CC3CC(CC(O)(C3)C1)C2,·,·,-24%,·,-15%,·
Cc1cccc(-c2nc(SCC(=O)Nc3ccc4c(c3)OCO4)c(-c3ccccc3)[nH]2)c1,13µM*,10%,21µM*,-22%,?,·
CCSc1nc2ccccc2c(OCc2ccccc2Cl)c1C(=O)OC,?,-8%,?,-18%,?,·
c1ccc(-c2csc(N3CCCCCC3)n2)cc1,1%,3%,-23%,-41%,?,-1
N=C(N)SCCN,28%,-4%[56.1 µM],23µM*,16%,15µM*,21
C[C@H]1CN([C@@H](C)CO)S(=O)(=O)c2ccc(C#CC3(O)CCCC3)cc2O[C@@H]1CN(C)C(=O)Cc1cccnc1,2%,·,-24%,4%,-19%,30
O=C(Nc1ccc(Cl)c(Cl)c1)Nc1ccccc1O,?,0%,?,-63%,?,-21
SMILES,TGFb SMAD3 inh,TDP1 inh,DT40 TDP1 CPT,HepG2 viability,TDP1 cell noCPT,IL1B secr inh
O=C(CSc1nc2ccccc2c(=O)[nH]1)Nc1ccc(C(=O)O)cc1,-12%,50µM*,4%,4%,-3%,-5
CCCCn1c(NC(=O)c2ccccc2Cl)c(C#N)c2nc3ccccc3nc21,?,-8%,23µM*,-59%,26µM*,-98*
N#Cc1ccc(CN2CC[C@@]3(CCCN(C(=O)c4ccncc4)C3)C2)cc1,·,·,8%,·,1%,·
CC1=NN(S(=O)(=O)c2ccc(Cl)cc2Cl)C(=O)c2ccccc2O1,-14%,·,16µM*,-16%,16µM*,6
N=c1n(N)c2ccccc2n1CC(=O)c1ccc(Br)cc1,-9%,·,23µM*,-33%,21µM*,-94*
COc1ccc(/C(N)=N/OC(=O)c2ccc3c(c2)OCO3)cc1OC,-5%,2%,21µM*,-32%,?,-62*
CCN1CCN(C(CNS(=O)(=O)c2ccc(Br)cc2)c2cccnc2)CC1 (configuration not stated),-15%,0%,-5%,0%,-4%,i
COc1ccc(C2CC(=O)c3cnc(NC(=O)c4ccccc4OC)nc3C2)c(OC)c1 (configuration not stated),?,8%[56.1 µM],16µM*,2%,15µM*,8
CCN(CC)C(=O)Cn1c(=O)n(CCCCCC(=O)NCc2ccccc2)c(=O)c2sccc21,3%,-2%,-4%,3%,-18%,·
COc1ccc(/C=N/n2cnnc2)cc1Oc1nc(Cl)ncc1F,-19%,-3%,6%,-6%,9%,11
CCC1C(=O)CC2CCN3C(=O)CCC1C23 (configuration not stated),-6%,4%,·,-3%,·,·
COc1cc2ncnc(Nc3cccc(Br)c3)c2cc1OC,·,14%[56.1 µM],17µM*,·,?,·
COc1ccc2oc(=O)c(C(=O)NCCc3c(C)[nH]c4ccc(F)cc34)cc2c1,35%,5%,·,0%,·,·
Cc1ccc(C(=O)NC(=S)Nc2ccccc2N2CCCC2)cc1[N+](=O)[O-],?,-2%,16µM*,-27%,18µM*,-19
Cc1ccc(-c2c[n+]3c(n2-c2ccccc2)CCC3)cc1,-26%,3%,1.2µM*,-30%,0.65µM*,-53*
